This passage reports outcome and AC50 results from PubChem BioAssay (EPA / NIEHS).

In test [1] the target is Protein deacetylase HDAC6 (Homo sapiens) (UniProt Q9UBN7). As to the kind of experiment: NVS_ENZ_hHDAC6: NovaScreen (NVS) Enzymatic Assay for human Histone Deacetylase 6 (HDAC6) (AID 2283164). Summed up: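 Concentration-response runs up to 50 uM followed a duplicate 25 uM single-point screen. Deacetylase activity of recombinant human HDAC6 read by fluorescence after 1 h, with mobility-shift separation of substrate and product; DMSO as baseline.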

In test [2] the target is human IkappaB Kinase alpha (IKKa), CHUK (gene 1147) (UniProt O15111). As to the kind of experiment: NVS_ENZ_hIKKa: NovaScreen (NVS) Enzymatic Assay for human IkappaB Kinase alpha (IKKa) (AID 2283167). The method in brief:
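Compounds first run in duplicate at 25 uM, those meeting threshold (e.g. 30% inhibition) retested to maximum 50 uM. Enzyme activity of recombinant IKKa measured by fluorescence with electrophoretic mobility shift separation, 1 hour post-dosing, DMSO baseline.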

The target in test [3] is human Janus Kinase 2 (Jak2), JAK2 (gene 3717) (UniProt O60674). As to the kind of experiment: NVS_ENZ_hJak2: NovaScreen (NVS) Enzymatic Assay for human Janus Kinase 2 (Jak2) (AID 2283169). Summed up: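 Single-point duplicate screen at 25 uM, with hits run in concentration series to a 50 uM top dose. Substrate-product separation by mobility shift with fluorescence detection, 1 h post-dosing; DMSO baseline.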
human Janus Kinase 2 (Jak2), JAK2 (gene 3717), sequence (O60674 whole entry, looked up): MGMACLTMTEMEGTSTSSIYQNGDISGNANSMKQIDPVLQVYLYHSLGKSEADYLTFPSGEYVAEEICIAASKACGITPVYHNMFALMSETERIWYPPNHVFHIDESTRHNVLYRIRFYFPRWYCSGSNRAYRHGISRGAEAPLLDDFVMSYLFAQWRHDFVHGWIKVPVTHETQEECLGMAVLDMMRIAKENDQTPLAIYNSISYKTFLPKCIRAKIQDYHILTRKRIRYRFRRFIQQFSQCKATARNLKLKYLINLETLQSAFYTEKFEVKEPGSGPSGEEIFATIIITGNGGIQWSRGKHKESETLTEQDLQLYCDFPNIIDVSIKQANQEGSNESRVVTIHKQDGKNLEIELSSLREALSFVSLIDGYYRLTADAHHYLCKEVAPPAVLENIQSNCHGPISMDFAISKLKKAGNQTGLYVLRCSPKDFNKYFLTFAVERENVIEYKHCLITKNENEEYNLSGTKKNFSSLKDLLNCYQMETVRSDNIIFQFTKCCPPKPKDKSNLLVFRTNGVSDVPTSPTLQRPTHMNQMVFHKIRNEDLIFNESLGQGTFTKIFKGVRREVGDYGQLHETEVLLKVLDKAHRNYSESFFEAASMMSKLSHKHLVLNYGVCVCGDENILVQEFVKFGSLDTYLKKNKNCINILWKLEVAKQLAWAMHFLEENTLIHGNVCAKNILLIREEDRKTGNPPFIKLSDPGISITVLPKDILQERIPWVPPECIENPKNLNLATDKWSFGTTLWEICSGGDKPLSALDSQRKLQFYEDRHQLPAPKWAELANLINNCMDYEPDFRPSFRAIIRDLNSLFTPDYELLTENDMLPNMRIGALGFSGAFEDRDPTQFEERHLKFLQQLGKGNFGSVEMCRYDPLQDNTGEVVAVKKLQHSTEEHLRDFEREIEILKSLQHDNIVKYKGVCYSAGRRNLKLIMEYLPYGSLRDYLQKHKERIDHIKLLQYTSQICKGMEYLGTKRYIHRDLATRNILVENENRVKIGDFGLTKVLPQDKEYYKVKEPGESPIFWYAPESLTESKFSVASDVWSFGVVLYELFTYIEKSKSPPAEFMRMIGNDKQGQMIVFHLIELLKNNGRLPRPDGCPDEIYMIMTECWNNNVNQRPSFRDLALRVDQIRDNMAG

In test [4] the target is human Mitogen-Activated Protein Kinase 1 (MAPK 1), MAPK1 (gene 5594) (UniProt P28482). As to the kind of experiment: NVS_ENZ_hMAPK1: NovaScreen (NVS) Enzymatic Assay for human Mitogen-Activated Protein Kinase 1 (MAPK 1) (AID 2283175). The method in brief: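 Cell-free recombinant human MAPK1 enzymatic assay, fluorescence/electrophoretic mobility shift read at 1 h; loss of signal vs DMSO. Primary screen in duplicate at 25 uM; actives (e.g. ≥30% inhibition) run as concentration-response up to 50 uM.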

In test [5] the target is Mitogen-activated protein kinase 3 (Homo sapiens) (UniProt P27361). As to the kind of experiment: NVS_ENZ_hMAPK3: NovaScreen (NVS) Enzymatic Assay for human Mitogen-Activated Protein Kinase 3 (MAPK 3) (AID 2283177). The method in brief: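 Chemicals were first tested in duplicate at 25 uM, with hits re-run as concentration series (max 50 uM). Recombinant enzyme activity, measured 1 h post-dose in a cell-free format, was read by fluorescence/mobility shift relative to DMSO.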
Mitogen-activated protein kinase 3 (Homo sapiens), sequence (P27361 whole entry, looked up): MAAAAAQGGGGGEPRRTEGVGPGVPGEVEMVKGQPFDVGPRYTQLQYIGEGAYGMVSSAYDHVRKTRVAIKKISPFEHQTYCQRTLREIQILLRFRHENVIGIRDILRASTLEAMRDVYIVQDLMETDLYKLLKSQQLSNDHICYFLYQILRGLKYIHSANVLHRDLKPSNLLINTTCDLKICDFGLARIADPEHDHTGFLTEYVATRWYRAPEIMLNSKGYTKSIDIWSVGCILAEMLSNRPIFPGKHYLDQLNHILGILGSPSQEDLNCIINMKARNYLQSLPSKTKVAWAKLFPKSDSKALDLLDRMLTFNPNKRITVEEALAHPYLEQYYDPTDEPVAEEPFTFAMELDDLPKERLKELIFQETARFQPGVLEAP

The target in test [6] is human MAP Kinase-Activated Protein Kinase 2 (MAPKAPK2), MAPKAPK2 (gene 9261) (UniProt P49137). As to the kind of experiment: NVS_ENZ_hMAPKAPK2: NovaScreen (NVS) Enzymatic Assay for human MAP Kinase-Activated Protein Kinase 2 (MAPKAPK2) (AID 2283178). The method in brief:
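Chemicals screened in duplicate at 25 uM, then to 50 uM top concentration in concentration-response, against recombinant human MAPKAPK2; substrate conversion read 1 hr post-dosing by fluorescence after electrophoretic mobility-shift separation, loss-of-signal relative to DMSO.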

Test [7] addresses human Matrix Metalloproteinase-7 (MMP7), MMP7 (gene 4316) (UniProt P09237). As to the kind of experiment: NVS_ENZ_hMMP7: NovaScreen (NVS) Enzymatic Assay for human Matrix Metalloproteinase-7 (MMP7) (AID 2283183). Summed up:
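Compounds first tested at 25 uM in duplicate, then at up to 50 uM in concentration series if active. Protease activity measured by fluorescence intensity 1 h after dosing, with fitting relative to DMSO.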

Test [8] addresses Glycogen synthase kinase-3 beta (Homo sapiens) (UniProt P49841). As to the kind of experiment: NVS_ENZ_hGSK3b: NovaScreen (NVS) Enzymatic Assay for human Glycogen Synthase Kinase-3 beta (GSK3b) (AID 2283165). The method in brief:
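Recombinant enzyme with specific fluorescent substrate, 1 h, product separated by electrophoretic mobility shift. Primary duplicate screen at 25 uM; actives (e.g. 30% inhibition) followed in singleton concentration-response to 50 uM. Signal loss fitted versus DMSO.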

The target of test [9] is human Esterase Plasma (ES), BCHE (gene 590) (UniProt P06276). As to the kind of experiment: NVS_ENZ_hES: NovaScreen (NVS) Enzymatic Assay for human Esterase Plasma (ES) (AID 2283157). The method in brief:
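Primary single-concentration screen at 25 uM in duplicate, then concentration-response to a 50 uM top dose. Human plasma esterase activity detected colorimetrically after 0.25 h incubation, with DMSO as baseline.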

Test [10] has as its target human Ephrin type-A Receptor 1 (EphA1), EPHA1 (gene 2041) (UniProt P21709). As to the kind of experiment: NVS_ENZ_hEphA1: NovaScreen (NVS) Enzymatic Assay for human Ephrin type-A Receptor 1 (EphA1) (AID 2283158).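 Note: activity is signal loss versus DMSO meaning EphA1 kinase inhibition.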 Summed up: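 Chemicals first tested in duplicate at 25 uM against recombinant EphA1 with a fluorescent substrate; those passing threshold went to singleton dose-response topping at 50 uM. Activity read 1 h later as mobility-shift fluorescence, loss of signal relative to DMSO.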

The target of test [11] is human Matrix Metalloproteinase-1 (MMP1), MMP1 (gene 4312) (UniProt P03956). As to the kind of experiment: NVS_ENZ_hMMP1: NovaScreen (NVS) Enzymatic Assay for human Matrix Metalloproteinase-1 (MMP1) (AID 2283181). The method in brief:
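Cell-free fluorescent substrate assay of human MMP1, read after 1 h. A single 25 uM duplicate screen was followed by concentration series to a maximum of 50 uM for actives meeting threshold; inhibition analysed against DMSO baseline.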

Test [12] concerns the target human Ephrin type-B Receptor 1 (EphB1), EPHB1 (gene 2047) (UniProt P54762). As to the kind of experiment: NVS_ENZ_hEphB1: NovaScreen (NVS) Enzymatic Assay for human Ephrin type-B Receptor 1 (EphB1) (AID 2283154). Summed up:
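Recombinant EphB1 activity read by fluorescence after mobility-shift separation of product from substrate, 1 h post-dosing. Compounds screened in duplicate at 25 uM; inhibition scored as signal loss relative to DMSO.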

The target of test [13] is Histone deacetylase 3 (Homo sapiens) (UniProt O15379). Put plainly: NVS_ENZ_hHDAC3: NovaScreen (NVS) Enzymatic Assay for human Histone Deacetylase 3 (HDAC3) (AID 2283163). Summed up: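 Cell-free enzyme format: loss of fluorescent product after mobility-shift separation, 1 h incubation, recombinant human HDAC3. Single 25 uM duplicate screen first, then concentration series to a 50 uM top for hits; DMSO as baseline.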

The target in test [14] is human MET Proto-Oncogene, Receptor Tyrosine Kinase (MET), MET (gene 4233) (UniProt P08581). Put plainly: NVS_ENZ_hMet: NovaScreen (NVS) Enzymatic Assay for human MET Proto-Oncogene, Receptor Tyrosine Kinase (MET) (AID 2283180). The method in brief:
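Hits from a 25 uM duplicate screen were retested in concentration series up to 50 uM. Enzyme activity was measured by fluorescence after electrophoretic separation of product from substrate, 1 h after compound addition, relative to DMSO.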

For test [15], the target named is human Elastase, ELANE (gene 1991) (UniProt P08246). As to the kind of experiment: NVS_ENZ_hElastase: NovaScreen (NVS) Enzymatic Assay for human Elastase (AID 2283153). Summed up: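 Concentration-response to 50 uM max, run singly for chemicals passing a threshold (e.g., 30% inhibition) in a duplicate 25 uM single-point screen. Neutrophil-derived human elastase, absorbance read-out of enzyme activity at 1.5 h; DMSO baseline.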

Test [16] has as its target Collagenase 3 (Homo sapiens) (UniProt P45452). As to the kind of experiment: NVS_ENZ_hMMP13: NovaScreen (NVS) Enzymatic Assay for human Matrix Metalloproteinase-13 (MMP13) (AID 2283182). Summed up:
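Recombinant MMP13 cleaving fluorescent substrate, cell-free, measured 1 h after dosing. Primary duplicate screen at 25 uM; actives tested in concentration-response up to 50 uM; loss of signal relative to DMSO.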

In test [17] the target is human c-Jun N-terminal Kinases (JNK2), MAPK9 (gene 5601) (UniProt P45984). As to the kind of experiment: NVS_ENZ_hJNK2: NovaScreen (NVS) Enzymatic Assay for human c-Jun N-terminal Kinases (JNK2) (AID 2283171). Summed up:
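Chemicals first tested in duplicate at 25 uM, then in singleton concentration series up to 50 uM, against extracted JNK2 enzyme. Activity loss read by fluorescence with mobility-shift separation 1 h post-dose; DMSO baseline.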

Test [18] concerns the target human FYN Proto-Oncogene, Src family Tyrosine Kinase (Fyn), FYN (gene 2534) (UniProt P06241). Put plainly: NVS_ENZ_hFyn: NovaScreen (NVS) Enzymatic Assay for human FYN Proto-Oncogene, Src family Tyrosine Kinase (Fyn) (AID 2283161). Summed up:
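Cell-free kinase activity read by fluorescence after mobility-shift separation of substrate and product, 1 h post-dose. Initial single concentration 25 uM in duplicate, then concentration-response follow-up; DMSO baseline.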

Records with an inconclusive call do not appear. The source made the active and inactive calls. Rule for the calls: active = hit-call score of the fitted dose curve at least 0.9, where 1 is the maximum; inconclusive = response in the unintended direction; inactive = score below 0.9.

human Esterase Plasma (ES), BCHE (gene 590), sequence (P06276 whole entry, looked up): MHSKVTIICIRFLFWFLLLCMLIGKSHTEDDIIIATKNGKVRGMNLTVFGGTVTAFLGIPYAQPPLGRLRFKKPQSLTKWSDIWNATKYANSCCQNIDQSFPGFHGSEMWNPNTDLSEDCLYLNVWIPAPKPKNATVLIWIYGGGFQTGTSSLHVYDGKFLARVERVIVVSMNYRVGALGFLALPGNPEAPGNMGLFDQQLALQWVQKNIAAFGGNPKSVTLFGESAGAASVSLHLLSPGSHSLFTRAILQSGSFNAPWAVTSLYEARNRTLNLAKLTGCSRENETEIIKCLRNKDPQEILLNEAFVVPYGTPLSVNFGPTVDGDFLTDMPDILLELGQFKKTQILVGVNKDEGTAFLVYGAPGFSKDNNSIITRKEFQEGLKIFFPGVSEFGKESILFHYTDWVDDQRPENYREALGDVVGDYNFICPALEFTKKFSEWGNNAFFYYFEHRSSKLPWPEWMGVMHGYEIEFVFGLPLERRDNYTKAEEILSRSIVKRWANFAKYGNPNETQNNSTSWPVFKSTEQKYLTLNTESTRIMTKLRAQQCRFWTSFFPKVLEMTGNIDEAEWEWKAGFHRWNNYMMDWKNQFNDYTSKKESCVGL
human Matrix Metalloproteinase-7 (MMP7), MMP7 (gene 4316), sequence (P09237 whole entry, looked up): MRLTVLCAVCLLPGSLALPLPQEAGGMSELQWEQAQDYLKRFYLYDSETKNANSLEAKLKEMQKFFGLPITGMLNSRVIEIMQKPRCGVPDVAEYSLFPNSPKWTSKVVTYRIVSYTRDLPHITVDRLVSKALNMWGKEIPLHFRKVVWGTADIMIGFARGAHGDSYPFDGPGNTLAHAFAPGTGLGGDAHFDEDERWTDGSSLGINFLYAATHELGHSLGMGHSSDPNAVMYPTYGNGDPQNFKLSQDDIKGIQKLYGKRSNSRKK
human Matrix Metalloproteinase-1 (MMP1), MMP1 (gene 4312), sequence (P03956 whole entry, looked up): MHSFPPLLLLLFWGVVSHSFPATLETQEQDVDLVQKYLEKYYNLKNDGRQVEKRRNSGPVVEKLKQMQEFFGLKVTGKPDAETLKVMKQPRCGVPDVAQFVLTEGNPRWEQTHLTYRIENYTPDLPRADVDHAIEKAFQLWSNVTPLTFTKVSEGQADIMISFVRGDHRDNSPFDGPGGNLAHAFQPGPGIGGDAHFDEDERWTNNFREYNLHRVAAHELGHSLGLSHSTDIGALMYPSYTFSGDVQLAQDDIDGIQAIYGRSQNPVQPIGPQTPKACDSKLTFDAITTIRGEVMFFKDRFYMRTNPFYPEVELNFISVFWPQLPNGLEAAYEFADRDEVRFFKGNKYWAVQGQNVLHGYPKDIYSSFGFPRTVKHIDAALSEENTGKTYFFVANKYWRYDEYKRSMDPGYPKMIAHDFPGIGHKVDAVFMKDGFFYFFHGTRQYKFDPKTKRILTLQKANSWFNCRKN
human Ephrin type-A Receptor 1 (EphA1), EPHA1 (gene 2041), sequence (P21709 whole entry, looked up): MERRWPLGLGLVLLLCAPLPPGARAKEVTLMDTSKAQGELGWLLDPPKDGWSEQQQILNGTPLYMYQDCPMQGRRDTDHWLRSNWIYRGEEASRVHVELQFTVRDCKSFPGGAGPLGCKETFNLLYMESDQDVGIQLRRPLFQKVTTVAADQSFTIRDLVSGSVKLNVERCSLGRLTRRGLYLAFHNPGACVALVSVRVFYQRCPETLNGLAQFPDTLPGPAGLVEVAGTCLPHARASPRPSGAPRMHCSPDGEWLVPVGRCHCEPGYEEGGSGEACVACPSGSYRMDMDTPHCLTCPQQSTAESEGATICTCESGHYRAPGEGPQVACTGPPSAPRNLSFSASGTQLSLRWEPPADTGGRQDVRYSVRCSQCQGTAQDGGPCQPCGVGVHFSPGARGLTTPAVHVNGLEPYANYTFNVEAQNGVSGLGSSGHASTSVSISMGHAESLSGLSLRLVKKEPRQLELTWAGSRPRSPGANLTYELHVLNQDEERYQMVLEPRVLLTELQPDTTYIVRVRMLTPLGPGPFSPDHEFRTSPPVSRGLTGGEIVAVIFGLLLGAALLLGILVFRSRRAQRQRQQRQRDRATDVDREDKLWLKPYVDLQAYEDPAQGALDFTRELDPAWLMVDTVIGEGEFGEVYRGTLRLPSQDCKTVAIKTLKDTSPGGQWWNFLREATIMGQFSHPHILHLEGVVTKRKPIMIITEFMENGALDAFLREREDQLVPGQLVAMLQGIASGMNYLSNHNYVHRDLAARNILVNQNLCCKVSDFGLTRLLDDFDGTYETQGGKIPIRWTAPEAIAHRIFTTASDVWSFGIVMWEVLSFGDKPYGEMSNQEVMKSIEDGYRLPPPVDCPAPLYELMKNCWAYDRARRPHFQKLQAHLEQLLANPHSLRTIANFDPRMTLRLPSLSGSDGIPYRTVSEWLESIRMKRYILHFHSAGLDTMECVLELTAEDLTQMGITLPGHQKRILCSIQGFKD
Glycogen synthase kinase-3 beta (Homo sapiens), sequence (P49841 whole entry, looked up): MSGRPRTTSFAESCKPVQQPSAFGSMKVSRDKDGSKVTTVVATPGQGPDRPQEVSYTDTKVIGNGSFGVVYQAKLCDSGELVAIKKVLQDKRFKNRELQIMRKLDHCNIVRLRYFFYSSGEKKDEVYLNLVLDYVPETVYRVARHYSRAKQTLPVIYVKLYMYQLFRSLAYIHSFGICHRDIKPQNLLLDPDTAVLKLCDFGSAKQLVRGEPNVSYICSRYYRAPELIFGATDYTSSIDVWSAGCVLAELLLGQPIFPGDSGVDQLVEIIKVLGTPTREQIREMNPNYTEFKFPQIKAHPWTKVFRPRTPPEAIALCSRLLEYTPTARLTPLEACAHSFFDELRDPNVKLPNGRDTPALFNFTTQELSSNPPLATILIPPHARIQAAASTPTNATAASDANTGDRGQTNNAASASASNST
human IkappaB Kinase alpha (IKKa), CHUK (gene 1147), sequence (O15111 whole entry, looked up): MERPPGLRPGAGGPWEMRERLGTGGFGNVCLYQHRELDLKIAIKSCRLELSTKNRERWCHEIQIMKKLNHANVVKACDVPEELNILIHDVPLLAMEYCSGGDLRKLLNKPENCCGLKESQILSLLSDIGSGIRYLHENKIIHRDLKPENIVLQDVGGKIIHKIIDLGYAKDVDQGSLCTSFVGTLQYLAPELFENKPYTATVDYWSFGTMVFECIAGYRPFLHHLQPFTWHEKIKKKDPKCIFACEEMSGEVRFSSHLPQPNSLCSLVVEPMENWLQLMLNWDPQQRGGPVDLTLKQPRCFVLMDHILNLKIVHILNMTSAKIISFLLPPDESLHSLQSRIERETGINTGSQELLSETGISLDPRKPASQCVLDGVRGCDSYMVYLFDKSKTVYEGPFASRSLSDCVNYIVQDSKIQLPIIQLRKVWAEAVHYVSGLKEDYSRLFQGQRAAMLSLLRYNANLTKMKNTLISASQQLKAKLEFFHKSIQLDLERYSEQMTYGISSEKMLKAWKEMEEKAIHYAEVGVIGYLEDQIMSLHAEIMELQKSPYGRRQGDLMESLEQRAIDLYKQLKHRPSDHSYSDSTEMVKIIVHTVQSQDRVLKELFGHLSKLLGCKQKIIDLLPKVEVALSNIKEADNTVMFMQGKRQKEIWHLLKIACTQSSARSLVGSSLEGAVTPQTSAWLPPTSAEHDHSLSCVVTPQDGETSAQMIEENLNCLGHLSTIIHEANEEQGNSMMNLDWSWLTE

As for `O=S(=O)(O)C(F)(F)C(F)(F)C(F)(F)C(F)(F)C(F)(F)C(F)(F)F`, the outcome in test [1], in test [2], in test [3], in [4], in test [5] and in test [6] was inactive. Also, in test [7], the outcome was inactive.

`O=C(NC(=O)c1cc(F)c(F)cc1Cl)Nc1cc(F)ccc1N1CCC(C(=O)O)CC1`: the result in test [8] was inactive.

On to `CCCN(CCC)N=O`, for which the molecule was classed as inactive in test [9] and in test [8].

As to `CCCCCCCCCc1ccc(O)cc1`, the molecule was called inactive in test [10].

Turning to `CC#Cc1cc(C)nc(Nc2ccccc2)n1`, the molecule was classed as inactive in test [5].

As for `O=C(O)C(F)(F)C(F)(F)C(F)(F)C(F)(F)C(F)(F)C(F)(F)C(F)(F)C(F)(F)C(F)(F)F`, the molecule was classed as inactive in test [11].

As for `CN(C)c1nc(=O)n(C2CCCCC2)c(=O)n1C`, in test [12], the molecule was called inactive.

As for `C=CC(N)=O`, in test [8], the outcome was inactive.

With `CCOP(=S)(OCC)SCSC(C)(C)C`, in test [13], the result was inactive.

For the molecule `Cc1ccccc1[N+](=O)[O-]`, the molecule was called inactive in test [8] and in [14].

For `ClC1=C(Cl)[C@]2(Cl)[C@@H]3[C@@H]4C[C@@H]([C@H]5O[C@@H]45)[C@@H]3[C@@]1(Cl)C2(Cl)Cl`, the concentration at half-maximal activity (AC50) (usually the concentration at which the activity in the assay is half-maximal) in test [15] was 37.5 µM (active).

As to `CC(C)(c1ccccc1)c1ccc(O)cc1`, in test [11], the AC50 was 10.5 µM (active).

Turning to `C1CC2OC2CC1C1CO1` (stereo not given), in [8], the molecule was called inactive.

On to `ClC1=C(Cl)[C@]2(Cl)[C@@H]3[C@@H](Cl)[C@H]4O[C@H]4[C@@H]3C1(Cl)C2(Cl)Cl`, for which, in test [5], the result was inactive.

Consider `CCCCCCCCCC[N+](C)(C)CCCCCCCCCC`, for which the AC50 was 25 µM (active) in test [9] and 19.7 µM (active) in test [10]. The molecule was called inactive in test [11] and in [16].

For the molecule `Cc1ccccc1O`, the outcome in test [8] was inactive.

In the case of `O=C(O)C(F)(F)C(F)(F)C(F)(F)C(F)(F)C(F)(F)F`, the molecule was classed as inactive in test [13], in test [3], in test [17] and in test [7].

As for `O=C(N[C@H]1CN2CCC1CC2)c1cc2ccoc2cn1`, the result in test [9] and in test [7] was inactive.

As for `O=C(O)C(F)(F)C(F)(F)C(F)(F)C(F)(F)C(F)(F)C(F)(F)C(F)(F)C(F)(F)F`, the molecule was classed as inactive in [10], in [18], in test [8], in [2] and in test [14].

As for `CCOCCOC(C)=O`, the outcome in [1] and in test [6] was inactive.
